# In PubChem BioAssay (NCATS):
# Results filed as inconclusive are left out. A number with no mark means an inactive call. Activity calls are given as the source filed them. Calls follow the shape of the dose curve; as a rule, active = well fitted cell-killing curve with a large enough effect; inconclusive = small, poorly fitted or top-dose-only effect, or effect the other way; inactive = no such curve, though single readings can be large or run the other way.
# Experiment: Viability qHTS for spleen associated tyrosine kinase inhibitor (SYKi) drug resistant MV4-11 cells (AID 1963824); also: nearly all actives have a fitted effect of over 35% in size
# Settings: SYKi-resistant MV4-11 viability, CellTiter-Glo, 72 h; series mostly up to 45 µM
# How it was run: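 SYK-inhibitor-resistant MV4-11 AML cells were seeded at 500 per well onto compound and cultured 72 hours (37 °C, 5% CO2). CellTiter-Glo was then added, and after 10 min at room temperature, luminescence gave viability.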
# Potency is read from the fitted curve at half-maximal effect.
SMILES,"viability, % of control",Potency
C[C@@H]1O[C@@H](O[C@@H]2[C@@H](O)[C@H](O[C@@H]3[C@@H](O)[C@@H](O)[C@H](O[C@H]4[C@H](OC(=O)[C@]56CCC(C)(C)C[C@H]5C5=CCC7[C@@]8(C)C[C@H](O)[C@H](O[C@@H]9O[C@H](C(=O)O)[C@@H](O)[C@H](O)[C@H]9O)[C@@](C)(CO)C8[C@H](O)C[C@@]7(C)[C@]5(C)CC6)OC[C@H](O)[C@@H]4O)O[C@H]3C)OC[C@H]2O)[C@H](O)[C@H](O)[C@H]1O (some centres undefined),89.9% [at 9.25 µM],
C=C1CC2[C@@]3(C)C=CC(=O)C(C)(C)C3=C(O)C(=O)[C@@]2(C)C2(C(=O)OC)C(=O)C(C)OC(=O)[C@@]12C (some centres undefined),,10 µM (active)
N#CCc1ccc(O)cc1O[C@@H]1O[C@H](CO)[C@@H](O)[C@H](O)[C@H]1O,,inactive
O=C(Nc1cc(-c2ccccc2)nn1-c1ccccc1)c1ccc([N+](=O)[O-])cc1,,18.4 µM (active)
CC(C)(C)Nc1nc2cc(Cl)c(Cl)cc2nc1S(C)(=O)=O,,0.731 µM (active)
C[C@@H]1O[C@@H](O[C@H]2[C@H](O[C@H]3[C@H](O)[C@@H](C(=O)O)O[C@@H](O[C@H]4CC[C@@]5(C)C(CC[C@]6(C)C5CC[C@]57OC[C@@]8(CCC(C)(C)CC85)[C@H](O)C[C@]76C)C4(C)C)[C@@H]3O[C@@H]3O[C@H](CO)[C@@H](O[C@@H]4OC[C@@H](O)[C@H](O)[C@H]4O)[C@H](O)[C@H]3O)O[C@H](CO)[C@H](O)[C@@H]2O)[C@H](O)[C@H](O)[C@H]1O (some centres undefined),94.7% [at 9.25 µM],
CC1(C(=O)O)CCCC2(C)C3CCC4CC3(CCC12)CC4C(=O)O (centres undefined),,inactive
CC(C)OC(=O)OCOP(=O)(COC(C)Cn1cnc2c(N)ncnc21)OCOC(=O)OC(C)C (centres undefined),,2.06 µM (active)
C[C@@H]1O[C@@H](O[C@H]2[C@H](OC(=O)[C@]34CCC(C)(C)C[C@H]3C3=CCC5[C@@]6(C)C[C@H](O)[C@H](O[C@@H]7O[C@H](CO)[C@@H](O)[C@H](O)[C@H]7O)[C@@](C)(CO)C6[C@H](O)C[C@@]5(C)[C@]3(C)C[C@H]4O)OC[C@H](O)[C@@H]2O)[C@H](O)[C@H](O)[C@H]1O[C@@H]1OC[C@@H](O)[C@H](O[C@H]2OC[C@](O)(CO)[C@H]2O)[C@H]1O (some centres undefined),104% [at 9.25 µM],
Cc1cc(C)nc(NS(=O)(=O)c2ccc(NC(=S)NC(=O)COc3ccc(Br)cc3Cl)cc2)n1,,inactive
CN(CCO)C1CCN(c2ccc(Nc3ncc4c5ccnc(F)c5n(C5CCCC5)c4n3)nc2)CC1,,0.0645 µM (active)
CC1CCC2(C(=O)OC3OC(CO)C(O)C(O)C3O)CCC3(C)C(=CCC4C5(C)CC(O)C(O)C(C)(C(=O)O)C5CCC43C)C2C1(C)O (centres undefined),,inactive
COc1cc2ncc(-c3ccccc3)nc2cc1OC,,4.61 µM (active)
C=C1C2(C)CC3C4(C)OC(C5OC56C4=CC(=O)OC6(C)C)C3(C)C13C(=O)OC(C)C3(O)C2=O (centres undefined),,inactive
C=C1C[C@]23C[C@H]1CC[C@H]2[C@@]1(C)CCC[C@@]2(C)C(=O)O[C@@H]([C@@H]3O)[C@@H]12,,1.43 µM (active)
CC1=C2C(=O)C=C(CO)[C@@H]2[C@H]2OC(=O)[C@H](C)[C@@H]2[C@@H](O)C1,,inactive
CC1(O)CC(O)C2C(C(=O)O)=COC(OC3OC(CO)C(O)C(O)C3OC(=O)/C=C/c3ccc(O)cc3)C21 (centres undefined),,inactive
C=C(C(=O)O)C1CCC2(C)CCC(O)C(=C)C2C1 (centres undefined),,inactive
C=C1C(=O)O[C@@H]2/C=C(\C)CC/C=C(\C)CC[C@@H]12,,2.59 µM (active)
